This is a sample that favours compounds with a hit; in the whole collection about 28% have one here.
Mac1 fbg enh: enhancers of CD11b/CD18 adhesion to fibrinogen, primary screen, K562 cells, luminescence; ATPlite luminescence; actives 0.07% (n = 93,000); activation, % at 10 µM;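 active = 10 µM primary screen giving 50% or more activity, confirmed by 40% or more on retest at that dose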
Target sequence (P05107 whole entry, looked up, other chains not shown): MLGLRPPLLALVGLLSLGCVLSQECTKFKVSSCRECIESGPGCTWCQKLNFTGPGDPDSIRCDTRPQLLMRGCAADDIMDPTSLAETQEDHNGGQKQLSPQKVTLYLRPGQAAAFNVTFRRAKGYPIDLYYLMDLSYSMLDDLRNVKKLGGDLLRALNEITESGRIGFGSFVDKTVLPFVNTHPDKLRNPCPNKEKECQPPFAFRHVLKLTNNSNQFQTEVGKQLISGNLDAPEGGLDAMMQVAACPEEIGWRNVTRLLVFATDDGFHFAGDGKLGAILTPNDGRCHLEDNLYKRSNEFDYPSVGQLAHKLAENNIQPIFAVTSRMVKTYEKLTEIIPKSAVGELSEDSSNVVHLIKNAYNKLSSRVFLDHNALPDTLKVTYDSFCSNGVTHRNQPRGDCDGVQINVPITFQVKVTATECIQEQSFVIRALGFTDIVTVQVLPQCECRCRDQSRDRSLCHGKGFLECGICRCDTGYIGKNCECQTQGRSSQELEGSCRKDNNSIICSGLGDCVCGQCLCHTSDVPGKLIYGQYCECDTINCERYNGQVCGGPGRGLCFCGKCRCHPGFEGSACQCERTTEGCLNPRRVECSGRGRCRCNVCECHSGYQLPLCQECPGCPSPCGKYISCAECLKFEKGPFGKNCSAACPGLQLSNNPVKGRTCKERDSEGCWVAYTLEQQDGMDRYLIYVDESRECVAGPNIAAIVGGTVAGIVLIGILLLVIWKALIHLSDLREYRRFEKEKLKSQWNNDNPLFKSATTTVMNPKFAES
CYP2C9 activ: human CYP2C9 activators, primary screen, biochemical, luminescence | Cytochrome P450 2C9 (Homo sapiens), P11712 | recombinant CYP2C9, luciferin-H conversion; hits give high values; factor 1 = untreated enzyme, 0 = blocked | activation factor at 5 µM | actives 1.4% (n = 96,000) | AID 1024, 2008;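 active = activation factor of 2 or more for CYP2C9 at a 5 µM dose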
Mac1 fbg inh: inhibitors of CD11b/CD18 adhesion to fibrinogen, primary screen, K562 cells, luminescence; actives 0.54% (n = 93,000); inhibition, % at 10 µM; Integrin beta-2 (Homo sapiens) + Integrin alpha-M (Homo sapiens), P05107+P11215; ATPlite luminescence; Mn2+ added to activate the integrin;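 active = primary inhibition of 50% or more at 10 µM, then 40% or more on retest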
CYP2C19 activ: human CYP2C19 activators, primary screen, biochemical, luminescence. 96,000 tested, under 10 active. Cytochrome P450 2C19 (Homo sapiens), P33261. activation factor at 5 µM. recombinant CYP2C19, luciferin-H EGE luminescence; hits give high values; 0 = fully inhibited enzyme, 1 = untreated enzyme;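 active = activation factor of at least 2 at 5 µM in the primary screen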
CYP2C19 inhib: blockers of cytochrome P450 2C19 activity – biochemical, luminescence, ADME assay, primary screen; P33261; actives 21% (n = 96,000); inhibition, % at 5 µM; AID 778, 2007; CYP2C19 Supersomes, luciferin-H EGE luminescence, 30 min;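 active = CYP2C19 inhibition above a set limit at 5 µM in the primary screen, cut at about 50% in these data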
CYP2C9 inhib: blockers of cytochrome P450 2C9 activity – biochemical, luminescence, ADME assay, primary screen; P11712; CYP2C9 Supersomes, luciferin-H conversion; inhibition, % at 5 µM; actives 20% (n = 96,000); AID 777, 2007;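 active = blocking of liver enzyme CYP2C9 beyond about 50% at 5 µM, limit read from the data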
A number is an active result; – = inactive; · = not tested or not shown.

SMILES	Mac1 fbg enh	CYP2C9 activ	Mac1 fbg inh	CYP2C19 activ	CYP2C19 inhib	CYP2C9 inhib
COC(=O)c1cc(OC)c(OC)cc1NC(=O)CSc1ccccc1	–	–	–	–	65	–
COc1ccc(CCN2C(=O)c3ccncc3C2=O)cc1OC	–	–	–	–	–	–
O=C(Nc1cccc(-c2nnc(-c3ccco3)o2)c1)C(c1ccccc1)c1ccccc1	–	–	–	–	83	98
CCn1c(CC(=O)Nc2ccc(C)c(Cl)c2)nnc1SCC(=O)Nc1nc(C)cs1	–	–	–	–	–	63
O=S(=O)(c1ccccc1)N1CCN(c2nnnn2-c2ccccc2)CC1	–	–	–	–	50.8	–
CSc1cccc(NC(=O)C2CCCN(S(=O)(=O)c3cnc[nH]3)C2)c1 (stereo not drawn)	–	–	–	–	97.5	92.9
OC(COc1ccc(Cl)cc1)CN1CCCCC1 (stereo not drawn)	–	–	–	–	–	–
O=C(Cn1ncc2c1-c1ccccc1OC2)Nc1ccc(Cl)cn1	–	–	–	–	–	–
O=c1c2ccccc2[nH]c(=S)n1CCCN1CCOCC1	–	–	–	–	59.9	–
Cc1c(C(=O)N2CCOCC2)oc2ccc(S(=O)(=O)N3CCCCCC3)cc12	–	–	–	–	–	–
O=C(COc1ncnc2sccc12)N1CCc2ccccc2C1	–	–	–	–	59.1	–
O=C(CSc1nnnn1-c1cccc2c1CCCC2)N1CCOCC1	–	2.2	–	–	–	–
Cc1cc(C)c(C#N)c(SCC(=O)N2CCN(Cc3ccccc3)CC2)n1	–	–	–	–	51.5	–
CCOC(=O)N1CCC(NC(=O)C2CCCN(C(=O)c3cc4sccc4n3C)C2)CC1 (stereo not drawn)	–	–	–	–	–	–
O=C(OCCN1C(=O)c2ccccc2C1=O)c1cnccn1	–	–	–	–	–	–
CS(=O)(=O)Nc1ccc(C(=O)N2CCN(c3ccccc3F)CC2)cc1	–	–	–	–	–	–
CC(=O)C(CC(=O)N1CCCc2ccccc21)C(=O)Nc1ccc(F)cc1 (stereo not drawn)	–	–	–	–	71.3	–
Cc1ccc(NC(=S)c2nc3ccccc3[nH]2)cc1	·	–	·	–	89	–
COc1ccc(CN2CCN(C(=O)c3cccnc3)CC2)cc1Br	–	–	–	–	94	–
O=C(CCCc1c[nH]c2ccccc12)N1CCN(S(=O)(=O)c2cccs2)CC1	–	–	–	–	–	–
C=CCn1c(C)cc(C(=O)CSc2nc3ccccc3[nH]2)c1C	·	–	·	–	62	68
COc1cc(NC(=O)Cc2ccccc2)cc(OC)c1	–	–	–	–	94	–
Cc1cc(C)nc(Sc2c(C)nn(-c3ccccc3)c2C)n1	–	–	–	–	91	–
Cc1cnc(C(=O)OCC(=O)Nc2ccc(C)c(S(=O)(=O)N3CCCCC3)c2)cn1	–	·	–	·	·	·
O=[N+]([O-])c1cc(F)c(N2CCCCC2)cc1N1CCOCC1	–	–	–	–	–	–
SMILES	Mac1 fbg enh	CYP2C9 activ	Mac1 fbg inh	CYP2C19 activ	CYP2C19 inhib	CYP2C9 inhib
Cc1ccc(-c2nn3c(C)nnc3s2)cc1NC(=O)c1ccc(-c2ccc(Cl)cc2Cl)o1	–	–	–	–	–	–
N#C/C(=C\c1ccc(N2CCCC2)c([N+](=O)[O-])c1)c1nc2ccccc2[nH]1	112.6	–	–	–	–	–
CCc1ccccc1N1CCN(S(=O)(=O)c2ccc(F)c(C)c2)CC1	–	–	–	–	90	90
COc1ccc2c(c1)[nH]c1c(Cl)ncnc12	–	·	–	·	·	·
Cc1cc(C)c(C#N)c(SCc2nc3ccccc3[nH]2)n1	–	–	–	–	56	58
CC(C)(C)C(=O)Nc1nc(-c2ccc3c(c2)OCO3)cs1	–	–	–	–	92.5	94.5
COc1ccc(NC(=O)CSc2nnc(-c3cccnc3)n2Cc2ccco2)c(OC)c1	–	–	–	–	–	–
COc1ccccc1CN=C1NC(=O)C(CC(=O)Nc2ccc(OC)c(OC)c2)S1 (stereo not drawn)	–	–	–	–	–	–
